Assay [1] can be described thus: NCI Yeast Anticancer Drug Screen. Data for the rad50 strain (AID 155).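 Further: 0% = growth of vehicle-only cultures of the same strain.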 The note with it: S. cerevisiae rad50 strain growth inhibition, hits give high values. Summed up: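 Compounds were tested on a yeast strain with an engineered DNA damage repair alteration; the reported value is growth inhibition normalised to vehicle treatment.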
The nature of assay [2]: NCI Yeast Anticancer Drug Screen. Data for the mec2-1 strain (AID 157). The note with it: S. cerevisiae mec2-1 strain, hits give high values. The procedure, abridged: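 Using mec2-1 yeast: add compound, measure growth, express inhibition versus vehicle-treated cultures.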
Assay [3] is described as follows: NCI Yeast Anticancer Drug Screen. Data for the sgs1 mgt1 strain (AID 161).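 Further: 0% = growth of cultures given vehicle only.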 The following applies: S. cerevisiae sgs1 mgt1 strain, hits give high values. The procedure, abridged: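 Compounds are added to genetically altered yeast, and growth is compared with cultures given vehicle alone to give percent inhibition.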
A short description of assay [4]: NCI Yeast Anticancer Drug Screen. Data for the cln2 rad14 strain (AID 165).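 Further: 0% = growth equal to vehicle treated cultures.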 The note with it: S. cerevisiae cln2 rad14 strain, hits give high values. The procedure, abridged:
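Yeast strain cln2 rad14, bearing defects in cell cycle control and DNA repair, serves as the test system; values reflect growth inhibition compared with vehicle.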

The nature of assay [5]: NCI Yeast Anticancer Drug Screen. Data for the bub3 strain (AID 167). The following applies: S. cerevisiae bub3 mutant strain, hits give high values. Summed up:
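Growth of a checkpoint-deficient yeast mutant is measured after compound exposure. Values represent inhibition relative to vehicle.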

Assay [6] can be described thus: NCI Yeast Anticancer Drug Screen. Data for the mlh1 rad18 strain (AID 175). The note with it: S. cerevisiae mlh1 rad18 strain growth inhibition, hits give high values. The procedure, abridged: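 Steps: expose repair-defective yeast to compound; measure growth; express inhibition against vehicle-treated controls.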
Where [7] appears, read: at 5.0 µM (retest, dose inferred, filed as 0.5).
[8] abbreviates: at 50.0 µM (retest, dose inferred, filed as 5.0).

Molecules are shown by their SMILES. This is part of a sample that, as a whole, favours compounds with a hit. Of some 79,000 tested, about 15% had one in any assay. Unmarked numbers belong to inactive results. Calls of active or inactive are those of the source. No stated cut-off is given here; in the data, active means growth inhibition above about 70%; inactive means the rest. Where a SMILES comes first, the peptide text is derived from it. The star is where a group is joined. Boc = CC(C)(C)OC(=O)*; OBn = c1ccc(CO*)cc1; Bn = c1ccc(C*)cc1

As to `CCOC(=O)C(=CNC(=S)Nc1c(CC)cccc1C(C)(C)C)C(=O)OCC`, the growth inhibition in assay [1] (setting [7]) is 6%; in assay [1] (setting [8]), 74% (active); in assay [1] (at 50.0 µM), 85.2% (active); in assay [2] (setting [7]) it was -13%; in assay [2] (setting [8]), 44%; in assay [2] (at 50.0 µM) it was 75.5% (active). The growth inhibition is -2% in assay [3] (setting [7]); 27% in assay [3] (setting [8]); 77% (active) in assay [3] (at 50.0 µM); 1% in assay [4] (setting [7]); 52% in assay [4] (setting [8]); 76.3% (active) in assay [4] (at 50.0 µM). In addition, the growth inhibition in assay [5] (setting [7]) is -11%; in assay [5] (setting [8]), 58%; in assay [5] (at 50.0 µM), 84.2% (active); in assay [6] (setting [7]) it was -11%; in assay [6] (setting [8]), 67%; in assay [6] (at 50.0 µM) it was 86.8% (active).

Regarding `C/C=C(/CN/C(=C\[N+](=O)[O-])c1ccccc1)c1ccccc1`, the growth inhibition in assay [1] (setting [7]) was 0%; in assay [1] (setting [8]) it was 87% (active); in assay [1] (at 50.0 µM), 96.5% (active); in assay [2] (setting [7]), -4%; in assay [2] (setting [8]), 86% (active); in assay [2] (at 50.0 µM), 95% (active). In addition, the growth inhibition was 0% in assay [3] (setting [7]); 79% (active) in assay [3] (setting [8]); 94.3% (active) in assay [3] (at 50.0 µM); -1% in assay [4] (setting [7]); 37% in assay [4] (setting [8]); 75.2% (active) in assay [4] (at 50.0 µM). Besides, the growth inhibition was 8% in assay [5] (setting [7]); 74% (active) in assay [5] (setting [8]); 92.7% (active) in assay [5] (at 50.0 µM); -8% in assay [6] (setting [7]); 84% (active) in assay [6] (setting [8]); 95.5% (active) in assay [6] (at 50.0 µM).

Consider `C1=C(c2ccccc2)C(c2ccc(OCCN3CCCCC3)cc2)Oc2ccccc21` (configuration not stated), for which the growth inhibition is 39% in assay [1] (setting [7]); 99% (active) in assay [1] (setting [8]); 99.3% (active) in assay [1] (at 50.0 µM); 9% in assay [2] (setting [7]); 99% (active) in assay [2] (setting [8]); 99.5% (active) in assay [2] (at 50.0 µM). For the same molecule, the growth inhibition in assay [3] (setting [7]) was 24%; in assay [3] (setting [8]), 99% (active); in assay [3] (at 50.0 µM), 97.5% (active); in assay [4] (setting [7]), 25%; in assay [4] (setting [8]) it was 99% (active); in assay [4] (at 50.0 µM), 98.1% (active). In addition, the growth inhibition in assay [5] (setting [7]) was 35%; in assay [5] (setting [8]) it was 99% (active); in assay [5] (at 50.0 µM), 98.8% (active); in assay [6] (setting [7]) it was 16%; in assay [6] (setting [8]), 99% (active); in assay [6] (at 50.0 µM), 99.5% (active).

As to `CC(C)CC(NC(=O)C(Cc1ccccc1)NC(=O)C(COCc1ccccc1)NC(=O)OC(C)(C)C)C(=O)OCc1ccccc1` (stereo not drawn) (Boc-Ser(Bn)-Phe-Leu-OBn; configuration not given here), the growth inhibition in assay [1] (setting [7]) was 16%; in assay [1] (setting [8]) it was 13%; in assay [1] (at 50.0 µM), 16.8%; in assay [2] (setting [7]), 22%; in assay [2] (setting [8]) it was 15%; in assay [2] (at 50.0 µM) it was 2.6%. For the same molecule, the growth inhibition is -15% in assay [3] (setting [7]); -29% in assay [3] (setting [8]); 17.2% in assay [3] (at 50.0 µM); -3% in assay [4] (setting [7]); 7% in assay [4] (setting [8]); 16.2% in assay [4] (at 50.0 µM). Moreover, the growth inhibition in assay [5] (setting [7]) is -4%; in assay [5] (setting [8]), -7%; in assay [5] (at 50.0 µM) it was 25.4%; in assay [6] (setting [7]) it was 26%; in assay [6] (setting [8]) it was 15%; in assay [6] (at 50.0 µM) it was 24.3%.

For `COc1ccc(OC)c(N=Nc2c(C)[nH]n(C(N)=S)c2=O)c1`, the growth inhibition in assay [1] (setting [7]) is -6%; in assay [1] (setting [8]) it was 47%; in assay [1] (at 50.0 µM), 79.3% (active); in assay [2] (setting [7]) it was -3%; in assay [2] (setting [8]) it was 34%; in assay [2] (at 50.0 µM) it was 19%. Also, the growth inhibition is 7% in assay [3] (setting [7]); 34% in assay [3] (setting [8]); 80.7% (active) in assay [3] (at 50.0 µM); -2% in assay [4] (setting [7]); 27% in assay [4] (setting [8]); 10.6% in assay [4] (at 50.0 µM). The growth inhibition was -14% in assay [5] (setting [7]); 26% in assay [5] (setting [8]); 42.1% in assay [5] (at 50.0 µM); 11% in assay [6] (setting [7]); 25% in assay [6] (setting [8]); 66.7% in assay [6] (at 50.0 µM).

Consider `O=C1SCCN1/N=C/c1ccc([N+](=O)[O-])o1`, for which the growth inhibition was 30% in assay [1] (setting [7]); 85% (active) in assay [1] (setting [8]); 85.8% (active) in assay [1] (at 50.0 µM); 13% in assay [2] (setting [7]); 82% (active) in assay [2] (setting [8]); 65.3% in assay [2] (at 50.0 µM). Moreover, the growth inhibition was 34% in assay [3] (setting [7]); 92% (active) in assay [3] (setting [8]); 93.3% (active) in assay [3] (at 50.0 µM); 2% in assay [4] (setting [7]); 68% in assay [4] (setting [8]); 50.7% in assay [4] (at 50.0 µM). In addition, the growth inhibition was 10% in assay [5] (setting [7]); 80% (active) in assay [5] (setting [8]); 64.6% in assay [5] (at 50.0 µM); 51% in assay [6] (setting [7]); 94% (active) in assay [6] (setting [8]); 92% (active) in assay [6] (at 50.0 µM).

In the case of `CCOC(=O)C(CCSC)C(=O)OCC`, the growth inhibition was -1% in assay [1] (setting [7]); -2% in assay [1] (setting [8]); 11% in assay [1] (at 50.0 µM); 2% in assay [2] (setting [7]); 2% in assay [2] (setting [8]); 12.8% in assay [2] (at 50.0 µM). For the same molecule, the growth inhibition in assay [3] (setting [7]) is 4%; in assay [3] (setting [8]) it was -2%; in assay [3] (at 50.0 µM), -0.15%; in assay [4] (setting [7]), 1%; in assay [4] (setting [8]), -1%; in assay [4] (at 50.0 µM) it was 76.1% (active). In addition, the growth inhibition in assay [5] (setting [7]) was -3%; in assay [5] (setting [8]), 3%; in assay [5] (at 50.0 µM), -2.4%; in assay [6] (setting [7]), -3%; in assay [6] (setting [8]), -4%; in assay [6] (at 50.0 µM), 2.35%.

For `CC1=C(C(=O)Nc2ccccc2C)C(c2ccc(Cl)c(Cl)c2)C(C(=O)Nc2ccccc2C)=C(C)N1`, the growth inhibition in assay [1] (setting [7]) was 5%; in assay [1] (setting [8]) it was 5%; in assay [1] (at 50.0 µM), 84% (active); in assay [2] (setting [7]) it was 2%; in assay [2] (setting [8]), 2%; in assay [2] (at 50.0 µM), 76.3% (active). The growth inhibition is -5% in assay [3] (setting [7]); -5% in assay [3] (setting [8]); 79.4% (active) in assay [3] (at 50.0 µM); 8% in assay [4] (setting [7]); 8% in assay [4] (setting [8]); 78.5% (active) in assay [4] (at 50.0 µM). Besides, the growth inhibition is -19% in assay [5] (setting [7]); -19% in assay [5] (setting [8]); 82% (active) in assay [5] (at 50.0 µM); 8% in assay [6] (setting [7]); 8% in assay [6] (setting [8]); 77.1% (active) in assay [6] (at 50.0 µM).

For `CCCCc1c2c(nc3c1CCc1cc4cc5c(nc4nc1-3)-c1nc3c(c(CCCC)c1CC5)CCC/C3=N/OC)/C(=N\OC)CCC2`, the growth inhibition in assay [1] (setting [7]) is 0%; in assay [1] (setting [8]) it was 76% (active); in assay [1] (at 50.0 µM) it was 94.2% (active); in assay [2] (setting [7]), 2%; in assay [2] (setting [8]), 94% (active); in assay [2] (at 50.0 µM), 96% (active). The growth inhibition was -4% in assay [3] (setting [7]); 90% (active) in assay [3] (setting [8]); 95.8% (active) in assay [3] (at 50.0 µM); -22% in assay [4] (setting [7]); 93% (active) in assay [4] (setting [8]); 95.3% (active) in assay [4] (at 50.0 µM). In addition, the growth inhibition in assay [5] (setting [7]) is -5%; in assay [5] (setting [8]) it was 90% (active); in assay [5] (at 50.0 µM), 95.9% (active); in assay [6] (setting [7]), -11%; in assay [6] (setting [8]), 93% (active); in assay [6] (at 50.0 µM), 95.7% (active).

Source of the values: PubChem BioAssay (NCI).
